{"source": "PubChem BioAssay AID1220", "about": "(Sanford-Burnham Center for Chemical Genomics, 2008)", "note": "Screen size: about 190,000 compounds; about 1,300 (0.68%) were called active. Cut-off read from the data, not from the text of the source: active = inhibition above about 50%; inactive = the rest. For the sample, actives were picked, then their nearest neighbours and some compounds at random."}
{"biological_target": "Mannose-6-phosphate isomerase (Homo sapiens) (UniProt P34949)", "sequence (P34949 whole entry, looked up)": "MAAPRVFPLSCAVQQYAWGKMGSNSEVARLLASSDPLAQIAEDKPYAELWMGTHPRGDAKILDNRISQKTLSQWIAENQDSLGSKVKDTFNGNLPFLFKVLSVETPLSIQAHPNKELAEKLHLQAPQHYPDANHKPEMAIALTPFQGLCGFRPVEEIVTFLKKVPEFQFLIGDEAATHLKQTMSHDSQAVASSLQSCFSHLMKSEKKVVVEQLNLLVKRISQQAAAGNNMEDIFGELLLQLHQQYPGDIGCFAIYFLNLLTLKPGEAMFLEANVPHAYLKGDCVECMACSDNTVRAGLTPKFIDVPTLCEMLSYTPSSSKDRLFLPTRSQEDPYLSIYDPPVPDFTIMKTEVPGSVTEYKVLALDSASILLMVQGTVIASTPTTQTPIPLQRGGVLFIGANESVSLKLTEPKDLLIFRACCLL", "assay": "MPI inhibition at elevated mannose 6-phosphate – biochemical, fluorescence intensity, high mannose 6-phosphate, primary screen (AID 1220)", "details": "recombinant PMI enzyme, coupled fluorescence intensity; at 20 µM; hits give high values"}
{"molecule": "CC1(C)CC(=O)C(C=Nc2ccc3[nH]ncc3c2)=C(O)C1", "inhibition": "38.6% (inactive)"}
{"molecule": "COC(=O)c1[nH]c2ccccc2c1NC(=O)CNC1CCCCC1", "inhibition": "11.8% (inactive)"}
{"molecule": "O=C(CCN1CCN(c2ccccc2F)CC1)Nc1ccccc1F", "inhibition": "-3.7% (inactive)"}
{"molecule": "C/C(CC(=O)Nc1cccc(Cl)c1Cl)=N\\NC(=O)c1ccccc1N", "inhibition": "3.3% (inactive)"}
{"molecule": "Cn1cccc1CNC(=O)Nc1ccccc1", "inhibition": "-5.8% (inactive)"}
{"molecule": "COc1ccc2c(c1)Cc1sc(NC(=O)c3cccnc3)nc1-2", "inhibition": "64.2% (active)"}
{"molecule": "COc1ccc2nc(NC(=O)Nc3ccccc3)sc2c1", "inhibition": "15.5% (inactive)"}
{"molecule": "COC(=O)c1ccc(N2CCOCC2)c(F)c1", "inhibition": "-3.2% (inactive)"}
{"molecule": "Cc1cc2ccccc2n1CCNC(=O)C(C)Oc1ccccc1", "note": "(centres undefined)", "inhibition": "5.6% (inactive)"}
{"molecule": "Clc1ncn(C23CC4CC(CC(C4)C2)C3)n1", "inhibition": "-0.3% (inactive)"}
{"molecule": "Cc1cccc2cc(CN(CCCN(C)C)C(=S)NCCc3ccccc3)c(=O)[nH]c12", "inhibition": "-1.6% (inactive)"}
{"molecule": "CC1(C)CC(=O)C(C2c3ccccc3Oc3ccccc32)C(=O)C1", "inhibition": "52.9% (active)"}
{"molecule": "Cc1cc(C)nc(NS(=O)(=O)c2ccc(Br)s2)c1", "inhibition": "42.1% (inactive)"}
{"molecule": "CCOC(=O)Cn1cc(C(=O)c2cccs2)c2ccccc21", "inhibition": "5.6% (inactive)"}
{"molecule": "CCCCN(C)C1=CC2=CC(=C(C#N)C#N)CCC2CC1", "note": "(centres undefined)", "inhibition": "51.1% (active)"}
{"molecule": "Nc1nc(SCC(=O)NCCOCCO)nc2sc3c(c12)CCCC3", "inhibition": "2.8% (inactive)"}
{"molecule": "CSc1ccc(/C=C/c2ccc3cccc(O)c3n2)cc1", "inhibition": "17.3% (inactive)"}
{"molecule": "Cc1occc1C(=O)N/N=C/c1cnn(C)c1C", "inhibition": "64% (active)"}
{"molecule": "Cc1cc(C)nc(N(C#N)S(=O)(=O)c2ccc(Br)cc2)n1", "inhibition": "-3.3% (inactive)"}
{"molecule": "COc1cc(/C=N\\NC(=O)C2C(=O)NCC2c2ccccc2)cc(OC)c1O", "note": "(centres undefined)", "inhibition": "50.9% (active)"}
{"molecule": "O=C1Nc2ccc(S(=O)(=O)N3CCCC3)c3ccc(S(=O)(=O)N4CCCC4)c1c23", "inhibition": "32.5% (inactive)"}
{"molecule": "CC(CCc1ccccc1)NC(=O)CN1CCN(c2ccc(O)cc2)CC1", "note": "(centres undefined)", "inhibition": "65.2% (active)"}
{"molecule": "COC(=O)c1ccccc1OCCOCCOc1cccc2ccc(C)nc12", "inhibition": "45% (inactive)"}
{"molecule": "CCN1C(=O)c2cccc3c(S(=O)(=O)NCc4ccco4)ccc1c23", "inhibition": "63% (active)"}
{"molecule": "COc1ccc(/C=N/S(=O)(=O)CCc2ccccc2)c(OC)c1", "inhibition": "7.5% (inactive)"}
{"molecule": "Cc1ccc(S(=O)(=O)/N=C(\\c2ccccc2)N(C)S(=O)(=O)c2ccccc2)cc1", "inhibition": "-11.9% (inactive)"}
{"molecule": "CCCCc1ccc(-n2nnnc2SCC(=O)Nc2cc(OC)c([N+](=O)[O-])cc2C)cc1", "inhibition": "10.1% (inactive)"}
{"molecule": "CCCn1c(C)cc(/C=C(\\C#N)C(=O)OCC(=O)NC(=O)NC(C)(C)C)c1C", "inhibition": "-3.7% (inactive)"}
{"molecule": "CC1(C)NC(=O)N(CC(O)COc2ccc(-c3ccccc3)cc2)C1=O", "note": "(centres undefined)", "inhibition": "-0.4% (inactive)"}
{"molecule": "O=C(c1ccc(C(=O)N2CCOCC2)s1)N1CCOCC1", "inhibition": "-3.8% (inactive)"}
{"molecule": "O=c1c2ccccc2sn1-c1cc(S(=O)(=O)N2CCOCC2)ccc1N1CCOCC1", "inhibition": "96.3% (active)"}
{"molecule": "Cc1nc(NC(=O)CN(C)S(=O)(=O)c2ccc(Br)cc2)sc1C", "inhibition": "1.7% (inactive)"}
{"molecule": "CCCn1nc(C(=O)NCc2ccccn2)c2ccccc2c1=O", "inhibition": "-1.4% (inactive)"}
{"molecule": "O=C(ONc1ccc(N=NC(=O)c2ccccc2O)cc1)c1ccccc1", "inhibition": "22.9% (inactive)"}
{"molecule": "CCOc1ccc(OCCCCNCCN)cc1", "inhibition": "-2.4% (inactive)"}
{"molecule": "CN1CCN(C(=O)C2=C[C@@H](c3ccccc3)C[C@@H](OCc3ccc(CO)cc3)O2)CC1", "inhibition": "1.7% (inactive)"}
{"molecule": "CC(C(=O)Nc1cccc([N+](=O)[O-])c1)N1CCN(C/C=C/c2ccccc2)CC1", "note": "(centres undefined)", "inhibition": "12% (inactive)"}
{"molecule": "COc1ccccc1-n1c(=S)[nH]c2c(sc(=S)n2-c2ccccc2)c1=O", "inhibition": "-3.7% (inactive)"}
{"molecule": "COc1ccc(C(=O)NCc2ccc(Cl)c(Cl)c2)cc1OC", "inhibition": "-0.1% (inactive)"}
{"molecule": "CN1CCOc2cc(S(=O)(=O)Nc3ccc(F)cc3)ccc21", "inhibition": "0.5% (inactive)"}
{"molecule": "COc1cc(CN2CCCC(C(=O)c3ccc4c5c(cccc35)CC4)C2)cc(OC)c1O", "note": "(centres undefined)", "inhibition": "74.7% (active)"}
{"molecule": "N/C(=N\\OC(=O)c1cc(Cl)ccc1Cl)c1ccccn1", "inhibition": "-10.6% (inactive)"}
{"molecule": "COC(=O)c1c(O)c2c([nH]c1=O)CCCC2", "inhibition": "-0.6% (inactive)"}
{"molecule": "COc1ccc(Nc2nc(N)nc(CSc3nncn3C)n2)cc1", "inhibition": "4.9% (inactive)"}
{"molecule": "COCc1cc(CN2CCCC2)c(O)c2ncccc12", "inhibition": "35.4% (inactive)"}
{"molecule": "COc1ccccc1NC(c1cccnc1)c1ccc2cccnc2c1O", "note": "(centres undefined)", "inhibition": "51.7% (active)"}
{"molecule": "CN(C)c1ccc2c(O)cc(=O)n(C)c2c1", "inhibition": "56.1% (active)"}
{"molecule": "CCOC(=O)/C(C#N)=C/c1cc2ccc(C)cc2nc1Cl", "inhibition": "21.5% (inactive)"}
{"molecule": "CC(C)CN(Cc1c(O)ccc2ccccc12)CC(C)C", "inhibition": "68.8% (active)"}
{"molecule": "COc1ccc(NC(=S)Nc2ncccc2C)cc1OC", "inhibition": "55.1% (active)"}
{"molecule": "O=C(CSc1nnc(SCc2cccc3ccccc23)s1)Nc1ccc(C(=O)O)cc1", "inhibition": "10.4% (inactive)"}
{"molecule": "Cc1nc2ccccc2c(=O)n1/N=C/c1c(O)ccc2ccccc12", "inhibition": "17.6% (inactive)"}
{"molecule": "COc1ccc(OCC(O)COc2ccc(OC)cc2)cc1", "inhibition": "-1.9% (inactive)"}
{"molecule": "CCCCCCn1c(N)c(C#N)c2ccc([N+](=O)[O-])cc2c1=O", "inhibition": "63.1% (active)"}
{"molecule": "CC(=O)Oc1ccc2c(c1)c(C(C)=O)c(C)n2C", "inhibition": "-2.9% (inactive)"}
{"molecule": "Cc1ccccc1N=Cc1cc2c(cc1[N+](=O)[O-])OCO2", "inhibition": "53.3% (active)"}
{"molecule": "Cc1cc(C(=O)CSCCCn2c(=O)[nH]c3ccccc32)c(C)n1C", "inhibition": "-21.9% (inactive)"}
{"molecule": "c1ccc(CCNc2ncnc3ccccc23)cc1", "inhibition": "6.3% (inactive)"}
{"molecule": "CCOc1ccccc1N(CC(=O)NC1CCCCC1)C(=O)c1nsc(Cl)c1Cl", "inhibition": "8.5% (inactive)"}
{"molecule": "CC(C)CC(=O)OCc1cn(-c2ccccc2)nn1", "inhibition": "-8.7% (inactive)"}
{"molecule": "COc1ccccc1Cn1c(/C=C/c2ccccc2)nc2ccccc21", "inhibition": "4.9% (inactive)"}
{"molecule": "Cc1cccc(C)c1NC(=O)CSc1nnc(Cc2ccccc2)o1", "inhibition": "-13.2% (inactive)"}
{"molecule": "O=C(Nc1ccc(N=Nc2ccccc2)c(NC(=O)C2CCCO2)c1)C1CCCO1", "note": "(centres undefined)", "inhibition": "9% (inactive)"}
{"molecule": "N#Cc1ccc(OCC(=O)NCC2(N3CCCCC3)CCCCC2)cc1", "inhibition": "-10.6% (inactive)"}
{"molecule": "CCOc1ccc(N(CC(=O)N2CCCC2)S(=O)(=O)c2c(C)noc2C)cc1", "inhibition": "0.9% (inactive)"}
{"molecule": "CCCN1CCN(c2nc3c([nH]2)c(=N)ncn3CC(O)CO)CC1", "note": "(centres undefined)", "inhibition": "2.5% (inactive)"}
{"molecule": "O=C(c1ccc(Cl)cc1)c1c[nH]c(C(=O)NNc2cccc(Cl)n2)c1", "inhibition": "4.5% (inactive)"}
{"molecule": "CCCc1n(CC)c2ccccc2[n+]1CC(O)COC1CCCCC1", "note": "(centres undefined)", "inhibition": "-2.9% (inactive)"}
{"molecule": "CC(C)NC(=O)COc1ccccc1C#N", "inhibition": "-4.6% (inactive)"}
{"molecule": "COc1ccc(C)cc1NC(=O)c1ccoc1C", "inhibition": "3.7% (inactive)"}
{"molecule": "COc1ccccc1NC(=O)Nc1nc(C(C)(C)C)cs1", "inhibition": "56.3% (active)"}
{"molecule": "O=C(CC1Nc2ccccc2NC1=O)NCCCN1CCCCCC1", "note": "(centres undefined)", "inhibition": "0.7% (inactive)"}
{"molecule": "Cc1ccc(NC(=O)CN2CCN(CCN=CC3=C(O)CC(C)(C)CC3=O)CC2)cc1", "inhibition": "-3.9% (inactive)"}
{"molecule": "CCCN1C(=O)S/C(=C\\c2ccc(N3CCOCC3)o2)C1=O", "inhibition": "52.4% (active)"}
{"molecule": "Cc1ccc(N2CCN(C(=O)c3cc(C(=O)c4ccccc4C)c[nH]3)CC2)c(C)c1", "inhibition": "16.7% (inactive)"}
{"molecule": "Oc1c(C=Nc2cccc3cccnc23)sc2ccccc12", "inhibition": "-3.1% (inactive)"}
{"molecule": "O=c1[nH]c2cc([N+](=O)[O-])c(NCCO)c([N+](=O)[O-])c2[nH]1", "inhibition": "3.7% (inactive)"}
{"molecule": "O=C(O)c1cc2c(ccc3ccccc32)o1", "inhibition": "9.6% (inactive)"}
{"molecule": "O=C(Nc1ccccc1N1CCOCC1)C1Cc2ccccc2CN1C(=O)c1ccco1", "note": "(centres undefined)", "inhibition": "-3.5% (inactive)"}
{"molecule": "CCNC(=S)Nc1cc(OCC)c(NC(=O)c2ccco2)cc1OCC", "inhibition": "52.8% (active)"}
{"molecule": "CC(=O)Nc1cc(N=Cc2ccc(O)cc2O)c(Cl)cc1Cl", "inhibition": "44.8% (inactive)"}
{"molecule": "Cc1nn(-c2ccccc2)c(Cl)c1C1C(C#N)=C(N)Oc2c1c(C)nn2-c1ccccc1", "note": "(centres undefined)", "inhibition": "9% (inactive)"}
{"molecule": "O=C(C/C=N/OCc1ccc(Cl)cc1)c1cnc(-c2ccccc2)s1", "inhibition": "13.5% (inactive)"}
{"molecule": "Cc1ccc(C(=O)CSc2n[nH]c(C)n2)cc1", "inhibition": "-0.9% (inactive)"}
{"molecule": "O=C(O)C1C2CCC(O2)C1C(=O)Nc1ccc(O)cc1", "note": "(centres undefined)", "inhibition": "54.4% (active)"}
{"molecule": "O=C(Nc1cc(N2CCOCC2)ncn1)NC1(C(F)(F)F)Oc2ccccc2O1", "inhibition": "7.9% (inactive)"}
{"molecule": "CCCCC1(Cc2ccc(OC)c([N+](=O)[O-])c2)C(=O)N(c2ccccc2)N(c2ccccc2)C1=O", "inhibition": "11% (inactive)"}
{"molecule": "CC(C)(C)C1=CC(=Nc2ccccc2N)C=C(C(C)(C)C)C1=O", "inhibition": "-7.5% (inactive)"}
{"molecule": "CN(C)C(=C(C#N)C#N)N1CCN(c2ccc(Cl)c(Cl)c2)CC1", "inhibition": "6.1% (inactive)"}
{"molecule": "Cc1c(Cl)cccc1Nc1nc(N)nc(CSCCO)n1", "inhibition": "-1.1% (inactive)"}
{"molecule": "COc1ccc(N(CC(=O)NCc2ccccc2OC)S(=O)(=O)c2ccccc2[N+](=O)[O-])c(OC)c1", "inhibition": "-1.5% (inactive)"}
{"molecule": "O=C(Nc1cccc2ncccc12)c1ccc(-c2ccc(Br)cc2)o1", "inhibition": "40.4% (inactive)"}
{"molecule": "Cc1ccc(S(=O)(=O)CC2CSc3nc4ccccc4n32)cc1", "note": "(centres undefined)", "inhibition": "9.4% (inactive)"}
{"molecule": "CC(=O)n1cc([C@H]2C=C(C(=O)NCc3ccccc3)O[C@@H](OCCCCO)C2)c2ccccc21", "inhibition": "46.3% (inactive)"}
{"molecule": "O=C(CSCc1ccc(Cl)cc1)NCCSCc1ccco1", "inhibition": "4% (inactive)"}
{"molecule": "c1ccc2c(NCCCN3CCOCC3)c3ccccc3nc2c1", "inhibition": "8.7% (inactive)"}
{"molecule": "Cc1nc(-c2ccccc2)nc2[nH]c(C(C)C)cc(=O)c12", "inhibition": "16.9% (inactive)"}
{"molecule": "O=C1NC(c2ccc(-c3ccccc3[N+](=O)[O-])o2)C(C(=O)c2ccc(F)cc2)C(O)(C(F)(F)F)N1", "note": "(centres undefined)", "inhibition": "42.1% (inactive)"}
{"molecule": "CC1(c2ccccc2Cl)NC(=O)N(CC(=O)NCc2ccco2)C1=O", "note": "(centres undefined)", "inhibition": "-3% (inactive)"}
